Records with an inconclusive call do not appear. Active and inactive are the calls of the source. How the source made its calls: active means hit-call score of the fitted dose curve at least 0.9, where 1 is the maximum; inconclusive means response in the unintended direction; inactive means score below 0.9.
Experiments:
[1] = ATG_M_32_XSP1: Attagene TRANS-FACTORIAL Multi-Species (XSP1) HepG2 Assay for M32 Transcription Factor (Internal Marker) (AID 2283799)
Outline: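 Reporter transcripts from the M32 internal-control unit measured by RT-PCR, FAM labelling, HpaI digestion and capillary electrophoresis after 24 h compound exposure of transfected HepG2, 3 nM 6-alpha-fluorotestosterone included; DMSO baseline, positive-direction fit.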

[2] = biological target: Peroxisome proliferator-activated receptor gamma (Homo sapiens) (UniProt P37231); experiment: ATG_hPPARg_XSP1: Attagene TRANS-FACTORIAL Multi-Species (XSP1) HepG2 Assay for human Peroxisome Proliferator-activated Receptor gamma (PPARg) (AID 2283800)
Peroxisome proliferator-activated receptor gamma (Homo sapiens), sequence (P37231 whole entry, looked up, the tested form may be a part): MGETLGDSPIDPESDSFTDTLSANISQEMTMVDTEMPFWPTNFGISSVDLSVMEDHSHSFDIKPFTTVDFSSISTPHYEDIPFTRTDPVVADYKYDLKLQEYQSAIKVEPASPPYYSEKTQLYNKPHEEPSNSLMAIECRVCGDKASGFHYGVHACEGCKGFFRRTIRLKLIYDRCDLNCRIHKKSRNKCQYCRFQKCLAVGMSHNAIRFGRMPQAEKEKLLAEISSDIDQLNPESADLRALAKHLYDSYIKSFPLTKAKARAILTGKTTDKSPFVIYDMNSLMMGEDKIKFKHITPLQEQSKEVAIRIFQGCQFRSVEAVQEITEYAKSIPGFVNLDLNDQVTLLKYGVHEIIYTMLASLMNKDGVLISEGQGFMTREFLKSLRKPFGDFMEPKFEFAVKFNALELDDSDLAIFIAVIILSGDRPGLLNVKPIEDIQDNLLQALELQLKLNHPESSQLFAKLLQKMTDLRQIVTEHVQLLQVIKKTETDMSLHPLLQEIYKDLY
Outline: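 Reporter mRNA induction, measured by RT-PCR with capillary electrophoresis 24 h after dosing, scored as gain over DMSO. Transfected HepG2 cells express exogenous NR-Gal4 chimeras driving GAL4-UAS reporters; medium includes 3 nM 6-alpha-fluorotestosterone.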

[3] = system: zebrafish Peroxisome Proliferator-activated Receptor gamma (PPARg), gene 557037; experiment: ATG_zfPPARg_XSP1: Attagene TRANS-FACTORIAL Multi-Species (XSP1) HepG2 Assay for zebrafish Peroxisome Proliferator-activated Receptor gamma (PPARg) (AID 2283801)
Outline: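 Trans-activation readout of chimeric zebrafish PPARg–GAL4 in transiently transfected human HepG2 cells, 24 h chemical exposure (medium includes 3 nM 6-alpha-fluorotestosterone). Reporter transcripts measured by RT-PCR and capillary electrophoresis, fitted as gain over DMSO.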

[4] = biological target: mouse Peroxisome Proliferator-activated Receptor gamma (PPARg), Pparg (gene 19016) (UniProt P37238); experiment: ATG_mPPARg_XSP1: Attagene TRANS-FACTORIAL Multi-Species (XSP1) HepG2 Assay for mouse Peroxisome Proliferator-activated Receptor gamma (PPARg) (AID 2283802)
mouse Peroxisome Proliferator-activated Receptor gamma (PPARg), Pparg (gene 19016), sequence (P37238 whole entry, looked up, the tested form may be a part): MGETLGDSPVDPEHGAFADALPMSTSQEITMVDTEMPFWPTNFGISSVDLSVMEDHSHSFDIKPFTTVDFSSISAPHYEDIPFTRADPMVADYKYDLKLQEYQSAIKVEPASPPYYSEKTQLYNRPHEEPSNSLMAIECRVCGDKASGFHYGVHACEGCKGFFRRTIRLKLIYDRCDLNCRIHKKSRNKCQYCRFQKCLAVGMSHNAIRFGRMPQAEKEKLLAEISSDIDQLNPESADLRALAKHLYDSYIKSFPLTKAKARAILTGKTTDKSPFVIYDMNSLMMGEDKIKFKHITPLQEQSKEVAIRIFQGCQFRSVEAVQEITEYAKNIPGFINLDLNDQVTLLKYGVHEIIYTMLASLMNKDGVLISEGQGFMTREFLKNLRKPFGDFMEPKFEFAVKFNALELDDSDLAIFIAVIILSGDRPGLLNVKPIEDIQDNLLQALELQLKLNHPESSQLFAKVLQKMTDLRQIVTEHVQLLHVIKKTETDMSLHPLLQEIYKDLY
Outline: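 Readout is reporter mRNA induction, measured by RT-PCR with 6-FAM labelling, HpaI digestion and capillary electrophoresis, 24 h post-dose relative to DMSO. Transient multi-reporter transfection of human HepG2 with mouse PPARg–GAL4 fusion; 3 nM 6-alpha-fluorotestosterone included.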

[5] = biological target: Nuclear receptor subfamily 1 group I member 2 (Mus musculus) (UniProt O54915); experiment: ATG_mPXR_XSP1: Attagene TRANS-FACTORIAL Multi-Species (XSP1) HepG2 Assay for mouse Pregnane X Receptor (PXR) (AID 2283803)
Nuclear receptor subfamily 1 group I member 2 (Mus musculus), sequence (O54915 whole entry, looked up, the tested form may be a part): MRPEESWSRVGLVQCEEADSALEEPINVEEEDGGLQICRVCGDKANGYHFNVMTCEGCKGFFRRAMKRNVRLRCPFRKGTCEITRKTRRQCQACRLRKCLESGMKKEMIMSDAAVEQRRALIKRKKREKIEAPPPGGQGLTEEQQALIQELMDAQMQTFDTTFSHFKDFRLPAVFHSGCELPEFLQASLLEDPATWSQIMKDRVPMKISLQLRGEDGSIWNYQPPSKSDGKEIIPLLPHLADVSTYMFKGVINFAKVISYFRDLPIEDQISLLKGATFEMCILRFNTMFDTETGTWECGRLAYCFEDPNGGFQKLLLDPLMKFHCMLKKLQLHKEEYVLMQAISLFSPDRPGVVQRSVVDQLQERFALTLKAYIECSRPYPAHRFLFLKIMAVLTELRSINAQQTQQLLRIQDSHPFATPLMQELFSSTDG
Outline: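 Transiently transfected HepG2 cells expressing a receptor-Gal4 chimera drive a GAL4-UAS reporter; 3 nM 6-alpha-fluorotestosterone included. Reporter mRNA read 24 h post-dose by RT-PCR and capillary electrophoresis; gain of signal relative to DMSO.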

[6] = biological target: human Thyroid hormone Receptor alpha (TRa), THRA (gene 7067) (UniProt P10827); experiment: ATG_hTRa_XSP1: Attagene TRANS-FACTORIAL Multi-Species (XSP1) HepG2 Assay for human Thyroid hormone Receptor alpha (TRa) (AID 2283805)
human Thyroid hormone Receptor alpha (TRa), THRA (gene 7067), sequence (P10827 whole entry, looked up): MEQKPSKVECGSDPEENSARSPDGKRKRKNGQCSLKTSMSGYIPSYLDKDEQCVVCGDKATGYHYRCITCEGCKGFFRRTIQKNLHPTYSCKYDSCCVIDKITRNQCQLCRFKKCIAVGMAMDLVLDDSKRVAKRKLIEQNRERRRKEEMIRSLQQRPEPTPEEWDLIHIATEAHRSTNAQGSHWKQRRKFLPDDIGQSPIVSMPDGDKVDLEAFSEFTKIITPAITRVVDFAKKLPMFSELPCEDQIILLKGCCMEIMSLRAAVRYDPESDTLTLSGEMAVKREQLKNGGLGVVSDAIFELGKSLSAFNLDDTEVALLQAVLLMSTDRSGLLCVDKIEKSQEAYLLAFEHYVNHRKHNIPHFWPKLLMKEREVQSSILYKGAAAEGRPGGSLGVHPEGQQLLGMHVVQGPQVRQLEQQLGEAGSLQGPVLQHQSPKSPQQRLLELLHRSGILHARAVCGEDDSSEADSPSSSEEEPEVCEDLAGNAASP
Description: (§1) ATG_XSP1_multi-species_TRANS is a cell-based, multiplexed assay created by modifying the existing Attagene TRANS-FACTORIAL system to include a panel of nuclear receptors from some or all the following species: human (Homo sapiens), mouse (Mus musculus), frog (Xenopus laevis), zebrafish (Danio rerio), chicken (Gallus gallus), and turtle (Chrysemys picta). The ECOTOX-FACTORIAL format uses HepG2, a human liver cell line, with measurements taken at 24 hours after chemical dosing in a 24-well plate. Xsp1 included 3 nM 6-alpha-fluorotestosterone to partially stimulate the androgen receptor.ATG_hTRa_XSP1 is one of 29 assay components measured or calculated from the ATG_XSP1_multi-species_TRANS assay. It is designed to make measurements of mRNA induction, a form of inducible reporter, as detected with fluorescence intensity signals by Reverse transcription polymerase chain reaction (RT-PCR) and Capillary electrophoresis technology.The assay endpoint ATG_hTRa_XSP1 was analyzed in the positive analysis fitting direction relative to DMSO as the negative control and baseline of activity. […] Furthermore, this assay endpoint can be referred to as a primary readout, because this assay has produced multiple assay endpoints where this one serves a reporter gene function. […]

[7] = system: turtle Thyroid Hormone Receptor, alpha (TRa), gene 101949057; experiment: ATG_trTRa_XSP1: Attagene TRANS-FACTORIAL Multi-Species (XSP1) HepG2 Assay for turtle Thyroid Hormone Receptor, alpha (TRa) (AID 2283806)
Description: as §1, with “receptor.ATG_trTRa_XSP1” for “receptor.ATG_hTRa_XSP1”, “ATG_trTRa_XSP1” for “ATG_hTRa_XSP1”

[8] = biological target: zebrafish Thyroid Hormone Receptor alpha (TRa), thraa (gene 30670) (UniProt Q98867); experiment: ATG_zfTRa_XSP1: Attagene TRANS-FACTORIAL Multi-Species (XSP1) HepG2 Assay for zebrafish Thyroid Hormone Receptor alpha (TRa) (AID 2283807)
zebrafish Thyroid Hormone Receptor alpha (TRa), thraa (gene 30670), sequence (Q98867 whole entry, looked up, the tested form may be a part): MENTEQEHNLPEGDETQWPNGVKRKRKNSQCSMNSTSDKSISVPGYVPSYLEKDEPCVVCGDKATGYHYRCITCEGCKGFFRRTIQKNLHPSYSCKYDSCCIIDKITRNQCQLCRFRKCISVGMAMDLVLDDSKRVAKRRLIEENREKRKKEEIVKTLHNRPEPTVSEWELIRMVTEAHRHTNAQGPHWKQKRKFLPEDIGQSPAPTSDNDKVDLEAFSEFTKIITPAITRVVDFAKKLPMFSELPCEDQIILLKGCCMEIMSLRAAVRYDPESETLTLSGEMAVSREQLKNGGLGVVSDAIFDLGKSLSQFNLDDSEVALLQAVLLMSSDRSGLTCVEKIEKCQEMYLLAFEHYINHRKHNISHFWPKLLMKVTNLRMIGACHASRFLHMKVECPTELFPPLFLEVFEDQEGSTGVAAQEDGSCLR
Outline: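 Reporter transcripts driven by a chimeric zebrafish TRa–Gal4 protein were measured by RT-PCR with fluorescent labelling and capillary electrophoresis. These came from transiently transfected HepG2 cells after 24 h chemical exposure, with 3 nM 6-alpha-fluorotestosterone added; baseline was DMSO.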

[9] = biological target: human Thyroid hormone Receptor beta (TRb), THRB (gene 7068) (UniProt P10828); experiment: ATG_hTRb_XSP1: Attagene TRANS-FACTORIAL Multi-Species (XSP1) HepG2 Assay for human Thyroid hormone Receptor beta (TRb) (AID 2283808)
human Thyroid hormone Receptor beta (TRb), THRB (gene 7068), sequence (P10828 whole entry, looked up, the tested form may be a part): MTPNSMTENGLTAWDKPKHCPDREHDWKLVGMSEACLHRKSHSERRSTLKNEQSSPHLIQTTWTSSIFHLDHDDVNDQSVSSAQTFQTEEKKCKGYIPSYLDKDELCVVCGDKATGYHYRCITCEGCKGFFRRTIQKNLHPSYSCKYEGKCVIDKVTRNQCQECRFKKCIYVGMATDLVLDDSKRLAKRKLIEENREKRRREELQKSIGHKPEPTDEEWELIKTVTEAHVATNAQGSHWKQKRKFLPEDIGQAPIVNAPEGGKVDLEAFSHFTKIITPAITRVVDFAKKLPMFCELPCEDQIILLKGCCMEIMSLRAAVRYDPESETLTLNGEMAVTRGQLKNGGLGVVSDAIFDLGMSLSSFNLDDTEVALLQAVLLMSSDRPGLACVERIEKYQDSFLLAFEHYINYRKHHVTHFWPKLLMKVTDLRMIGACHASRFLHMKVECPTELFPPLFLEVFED
Outline: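 Readout is reporter mRNA induction measured by RT-PCR, fluorescent labelling and capillary electrophoresis, fitted upward relative to DMSO. Transiently transfected human HepG2 cells expressing NR-Gal4 chimeras were dosed for 24 h, medium containing 3 nM 6-alpha-fluorotestosterone.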

[10] = biological target: zebrafish Thyroid Hormone Receptor beta (TRb), thrb (gene 30607) (UniProt Q9PVE4); experiment: ATG_zfTRb_XSP1: Attagene TRANS-FACTORIAL Multi-Species (XSP1) HepG2 Assay for zebrafish Thyroid Hormone Receptor beta (TRb) (AID 2283809)
zebrafish Thyroid Hormone Receptor beta (TRb), thrb (gene 30607), sequence (Q9PVE4 whole entry, looked up, the tested form may be a part): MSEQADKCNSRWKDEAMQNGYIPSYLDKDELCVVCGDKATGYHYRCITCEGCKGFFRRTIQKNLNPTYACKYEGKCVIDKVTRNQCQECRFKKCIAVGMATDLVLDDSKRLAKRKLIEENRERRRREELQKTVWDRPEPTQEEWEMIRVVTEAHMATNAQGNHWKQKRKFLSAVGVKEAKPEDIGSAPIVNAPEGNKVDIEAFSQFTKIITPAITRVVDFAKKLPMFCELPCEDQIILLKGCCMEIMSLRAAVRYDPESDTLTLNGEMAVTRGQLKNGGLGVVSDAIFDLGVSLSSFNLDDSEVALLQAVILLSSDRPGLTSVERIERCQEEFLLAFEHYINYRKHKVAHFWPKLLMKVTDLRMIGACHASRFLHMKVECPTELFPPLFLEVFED
Outline: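 HepG2 cells transiently transfected with multiplexed GAL4-UAS reporter units expressing chimeric zebrafish TRb–Gal4. Dosed 24 h with 3 nM 6-alpha-fluorotestosterone present; reporter mRNA measured by RT-PCR, HpaI digestion and capillary electrophoresis; gain of signal versus DMSO.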

Measured: AC50

O=P(OC(CCl)CCl)(OC(CCl)CCl)OC(CCl)CCl
active: [3] 78.6 µM | [4] 25.8 µM | [5] 0.447 µM
inactive: all other assays above

— PubChem BioAssay (EPA / NIEHS)
